Laboratory results: the supplement of paper PMC9262897, “Low-cost anti-mycobacterial drug discovery using engineered E. coli” (Nature Communications, 2022)
Structures can show the parent of a compound that is named as a salt. ± gives the standard deviation of the averaged measurements.

What follows are compounds tested on E. coli TESEC Mtb Alr (assay: growth (OD600 after 10 h); higher = more growth (less inhibition)). Settings: arabinose 1000 nM; compound 0.1 mM; raw OD600 reference: median of DMSO wells 0.294, cell-free background 0.041.
Experimental: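 TESEC Mtb Alr E. coli, or the Alr+ wild-type control, in 384-well plates with Prestwick library compounds at 0.1 mM and 1% DMSO, across arabinose induction levels of 1E3 to 1E7 nM. Growth is read as OD600 after 10 h at 37 °C in triplicate biological replicates.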

SMILES	growth
COc1cc(C(=O)NS(=O)(=O)c2ccccc2C)ccc1Cc1cn(C)c2ccc(NC(=O)OC3CCCC3)cc12 [Zafirlukast]	0.0976 ± 0.0046
NNc1nncc2ccccc12 [Hydralazine hydrochloride]	0.262 ± 0.022
Nc1c2c(nc3ccccc13)CCCC2O (racemic) [Hydroxytacrine maleate (R,S)]	0.264 ± 0.028
CCN(CC)CCOC(=O)C1(C2CCCCC2)CCCCC1 [Dicyclomine hydrochloride]	0.115 ± 0.063
O=C(Oc1cccc2cccnc12)c1ccccc1 [Benzoxiquine]	0.264 ± 0.016
O=C1CC2(CCCC2)CC(=O)N1CCCCN1CCN(c2ncccn2)CC1 [Buspirone hydrochloride]	0.274 ± 0.0095
CCN(CC)C(=O)C1(c2ccccc2)CC1CN (centres undefined) [Milnacipran hydrochloride]	0.298 ± 0.0046
CCN(CC)CC#CCOC(=O)C(O)(c1ccccc1)C1CCCCC1 (centres undefined) [Oxybutynin chloride]	0.13 ± 0.067
C[C@]12C=CC(=O)C=C1CC[C@H]1[C@@H]3C[C@@H](O)[C@](O)(C(=O)CO)[C@@]3(C)C[C@H](O)[C@@]12F [Triamcinolone]	0.256 ± 0.033
O=C(CCCCC(=O)Nc1c(I)cc(I)c(C(=O)O)c1I)Nc1c(I)cc(I)c(C(=O)O)c1I [Iodipamide]	0.298 ± 0.0095
CCN(CCO)CCCC(C)Nc1ccnc2cc(Cl)ccc12 (centres undefined) [Hydroxychloroquine sulfate]	0.282 ± 0.011
Cc1ccsc1/C=C/C1=NCCCN1C [Morantel tartrate]	0.306 ± 0.0079
Cc1noc(NS(=O)(=O)c2ccc(N)cc2)c1C [Sulfisoxazole]	0.274 ± 0.021
C=CCOc1ccccc1OCC(O)CNC(C)C (centres undefined) [Oxprenolol hydrochloride]	0.281 ± 0.0082
CCOc1ccc2c(c1)C(C)=CC(C)(C)N2 [Ethoxyquin]	0.283 ± 0.015
CC1Cc2ccccc2N1NC(=O)c1ccc(Cl)c(S(N)(=O)=O)c1 (centres undefined) [Indapamide]	0.278 ± 0.01
CCC(=O)OCC(=O)[C@@]1(OC(=O)CC)[C@H](C)C[C@H]2[C@H]3[C@H]([C@@H](O)C[C@@]21C)[C@@]1(C)C=CC(=O)C=C1C[C@H]3Cl [Alclometasone dipropionate]	0.318 ± 0.028

SMILES	growth
Cc1scc2c1N(C(=O)CN1CCN(C)CC1)c1ccccc1NC2=O [Telenzepine dihydrochloride]	0.309 ± 0.0066
O=C1CC[C@@H](C(=O)N2CSC[C@H]2C(=O)O)N1 [Pidotimod]	0.29 ± 0.003
CCC1NC(=O)c2cc(S(N)(=O)=O)c(Cl)cc2N1 (centres undefined) [Quinethazone]	0.281 ± 0.0094
CN1CCCN(C(c2ccccc2)c2ccc(Cl)cc2)CC1 (centres undefined) [Homochlorcyclizine dihydrochloride]	0.137 ± 0.082
C1N2CN3CN1CN(C2)C3 [Methenamine]	0.287 ± 0.0055
CC(C)(O/N=C(\C(=O)N[C@@H]1C(=O)N2C(C(=O)[O-])=C(C[n+]3ccccc3)CS[C@H]12)c1csc(N)n1)C(=O)O [Ceftazidime pentahydrate]	0.0435 ± 0.0041
CC(C(O)c1ccc(O)cc1)N1CCC(Cc2ccccc2)CC1 (centres undefined) [Ifenprodil tartrate]	0.251 ± 0.019
CCN(CC)CCNC(=O)c1ccc(N)cc1 [Procainamide hydrochloride]	0.306 ± 0.019
CC[C@H]1OC(=O)[C@H](C)[C@@H](O[C@H]2C[C@@](C)(OC)[C@@H](O)[C@H](C)O2)[C@H](C)[C@@H](O[C@@H]2O[C@H](C)C[C@H](N(C)C)[C@H]2O)[C@](C)(O)C[C@@H](C)CN(C)[C@H](C)[C@@H](O)[C@]1(C)O [Azithromycin]	0.0419 ± 0.0015
OC(CCN1CCCCC1)(c1ccccc1)C1CCCCC1 (centres undefined) [Trihexyphenidyl-D,L Hydrochloride]	0.316 ± 0.019
CN1C(C(=O)Nc2ccccn2)=C(O)c2ccccc2S1(=O)=O [Piroxicam]	0.229 ± 0.0073
c1ccc(CN(CC2=NCCN2)c2ccccc2)cc1 [Antazoline hydrochloride]	0.279 ± 0.02
CCCc1nc2c(C)cc(-c3nc4ccccc4n3C)cc2n1Cc1ccc(-c2ccccc2C(=O)O)cc1 [Telmisartan]	0.271 ± 0.02
Nc1nc(F)nc2c1ncn2[C@@H]1O[C@H](CO)[C@@H](O)[C@@H]1O [Fludarabine]	0.216 ± 0.0082
CN1CCOC(c2ccccc2)c2ccccc2C1 (centres undefined) [Nefopam hydrochloride]	0.294 ± 0.0068
NCCCC(O)(P(=O)(O)O)P(=O)(O)O [Alendronate sodium]	0.305 ± 0.013
Clc1ccccc1C(c1ccccc1)(c1ccccc1)n1ccnc1 [Clotrimazole]	0.04147 ± 0.00015
